KB-V1 cytotox: qHTS assay for MDR1-selective chemotherapeutics: Primary screen using the drug-selected MDR subline cells KB-V1. Potency, µM (highest dose often 46.1 µM), most hits filed as cytotoxic. AID 1347076, 2019. KB-V1 MDR cells viability, CellTiter-Glo, 72 h. hit rate 3.4% among 400,000; further: on the % scale 0 is the no-effect control and ±100 the full control effect; nearly all actives have a fitted effect of over 60% in size
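In this primary screen, KB-V1 cells overexpressing P-gp are incubated with library compounds (lowest to highest concentration) for 72 h at 37 degrees C before a luminescent ATP viability read.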
KB-3-1 tox: qHTS assay for MDR1-selective chemotherapeutics: Primary screen using the parental adenocarcinoma cell KB-3-1; Potency, µM (top dose mostly 46.1 µM), most hits filed as cytotoxic; hit rate 1.4% among 400,000; AID 1347075, 2019; KB-3-1 viability, CellTiter-Glo ATP luminescence, 72 h; further: on the % scale 0 is the no-effect control and ±100 the full control effect; nearly all actives have a fitted effect of over 60% in size
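Screening of KB-3-1 cells (DMEM, 10% FBS, phenol-red free) ran from lowest to highest compound concentration; after 72 h at 37 °C viability was read luminescently and curves fitted.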
TGFb inhibitor: qHTS for Inhibitors of TGF-b; HepG2 CAGA-GFP TGF-b/SMAD3 reporter, GFP fluorescence, 18 h; TGF-beta stimulated, 500 pg/mL final; hit rate 1.2% among 410,000; AID 588855, 2011; Potency, µM (top dose mostly 46.1 µM), without a hit: top-dose activity, negative = inhibition, hits mostly inhibitors; further: on the % scale 0 is the no-effect control and ±100 the full control effect; nearly all actives have a fitted effect of over 65% in size
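HEPG2 CAGA-GFP, 1000 cells/well; 2 h settle, 37 C; cpd via pin tool; TGF-b 500 pg/mL final; 18 h, 37 C; GFP imaging ex488/em500-530; %Activity normalised to -TGF-b and +DMSO controls; CRC fit, curve class.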
S2 tox: Viability Counterscreen for Primary qHTS for Inhibitors of ATXN expression | S2 cells (HEK-293 line with an ATXN2-luciferase reporter) viability, CellTiter-Fluor protease fluorescence, 24 h | Potency, µM (series often up to 56.7 µM), usual class: cytotoxic | hit rate 0.49% among 400,000 | AID 651635, 2014; further: nearly all actives have a fitted effect of over 40% in size
ATXN2 expr inh: Primary qHTS for Inhibitors of ATXN expression | HEK-293 ATXN2-luciferase reporter, luminescence, 24 h | hit rate 0.72% among 360,000 | AID 1745845, 2022 | Potency, µM (titrated, usually from 57 µM), for the others: at the top dose activity change, negative = inhibition, usual class: inhibitors; further: on the % scale 0 is the no-effect control and ±100 the full control effect; nearly all actives have a fitted effect of over 55% in size
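ATXN2-luciferase reporter cells (luciferase flanked by upstream and downstream ATXN2 gene portions) were treated 24 h at 37 °C with compounds at up to 57 uM. SteadyGlo luminescence gave expression; GF-AFC fluorescence gave viability.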
HepG2 tox: qHTS for Inhibitors of TGF-b: Cytotox Counterscreen. HepG2 CAGA-GFP viability, ATP luminescence, 18 h. Potency, µM (titrated, usually from 46.1 µM), inactives show at the highest dose activity change, negative = cytotoxicity, actives largely listed as cytotoxic. hit rate 0.76% among 410,000. AID 588856, 2011
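HepG2 CAGA-GFP cells (1000/well, DMEM with 1% FBS) received compound, then TGF-beta at 500 pg/mL final, and were incubated 18 hours at 37 degrees C. Viability was read by CellTiter-Glo luminescence. Media-only wells were set as complete cell-killing and DMSO as no toxicity.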
Starred values were filed as active, the others as inactive; i = inactive; ? = inconclusive; nt = no result shown; ! = not active in a repeat. In the library only some 5.9% were active in any assay of this set; here they are far more common. The call rests on the fitted dose curve; in most records, active means well fitted curve in the direction sought with a large enough effect; inconclusive means small, poorly fitted or top-dose-only effect, or another doubt; inactive means no such curve, though single readings can be large; an effect the other way counts as inactive or inconclusive. Potency means the concentration at half of the fitted maximal effect.

SMILES	KB-V1 cytotox	KB-3-1 tox	TGFb inhibitor	S2 tox	ATXN2 expr inh	HepG2 tox
CC(Oc1cccc(Cl)c1)C(=O)Nc1cc(S(=O)(=O)N2CCOCC2)ccc1N1CCCCC1 (stereo not drawn)	18µM*	?	?	i	-27%	6%
CCOc1ccccc1NC(=O)c1cccc(S(=O)(=O)N(Cc2ccccc2)c2ccccc2OC)c1	8.2µM*	i	-16%	i	36%	-12%
Cc1ccc(S(=O)(=O)N(CC(O)Cn2c3ccccc3c3ccccc32)c2cccc(C(=O)N(C)C)c2)cc1 (stereo not drawn)	?	i	?	?	?	-24%
COc1ccc(S(=O)(=O)Nc2ccccc2OC)cc1NC(=O)CC1CC2CCC1C2 (stereo not drawn)	21µM*	i	-16%	i	-11%	-5%
COc1ccccc1CNC(=O)CSc1ccsc1[N+](=O)[O-]	i	i	-10%	i	65%	-18%
CC(C)N(C(=O)[C@H]1C[C@H](CC(=O)NCc2ccco2)C(=O)N2CCc3c([nH]c4ccc(Cl)cc34)[C@]12C)C(C)C	?	?	11µM*	?	-36%	-28%
COc1cc(NS(=O)(=O)c2ccc(C)c(C)c2)c(OC)cc1Cl	18µM*	?	1%	i	-2%	-10%
CCN(Cc1ccccc1)C(=O)c1c(C)oc2ncn(C)c(=O)c12	i	i	3%	i	11%	1%
Cc1cc(C)c(S(=O)(=O)NCC(c2cccs2)S(=O)(=O)c2ccccc2)c(C)c1 (stereo not drawn)	nt	nt	5.6µM*	nt	nt	6.3µM*
CC(C)CN1CCc2nc(N3CCN(c4ncccn4)CC3)ncc2C1	i	i	-2%	i	19%	-11%
CCCn1c(=O)sc2cc(NC(=O)c3ccc(OC)c(Br)c3)ccc21	i	23µM*	4%	?	?	-26%
CC(C)CCC(CCN1CCOCC1)c1ccc2c(c1)OCO2 (stereo not drawn)	21µM*	i	-6%	i	-17%	-31%
CCN(CC)C(=O)Cn1cc(SCC(=O)Nc2cccc(F)c2)c2ccccc21	?	i	0%	?	5%	-12%
CCOC(=O)N1CCN(S(=O)(=O)c2ccc(C(=O)N(CCCN(C)C)c3nc4ccc(Cl)cc4s3)cc2)CC1	i	i	?	?	?	11µM*
CCc1ccccc1-n1nnc(-c2nsc(NC(=O)c3ccc(C)c(C)c3)n2)c1C	nt	nt	10µM*	nt	nt	-40%
Cc1ccc(C(=O)Nc2cccc(C(=O)O)c2)cc1S(=O)(=O)N1CCCCC1	i	i	-7%	i	13µM*	-12%
CC1(C)CC(Cc2ccc(C(=O)c3ccccc3)cc2)N(C(=O)OC(C)(C)C)N1 (stereo not drawn)	i	i	?	?	?	-48%
CCc1ccc2oc(C(=O)N3CCN(c4ccccc4OC)CC3)cc(=O)c2c1	23µM*	18µM*	?	i	-35%	-24%
COc1ccc(C2(C(=O)NCC3Cc4cccc(-c5nc(C)cnc5C)c4O3)CCCC2)cc1 (stereo not drawn)	nt	nt	nt	i	nt	nt
CCOC(=O)C1CCCN(C(=O)C2c3ccccc3Oc3ccccc32)C1 (stereo not drawn)	12µM*	i	-1%	?	5%	-16%
Cc1cc(NC(=O)c2cc(-c3ccc(Br)cc3)on2)nn1Cc1ccc(Cl)cc1	i	i	-4%	i	-19%	-17%
c1ccc(Cn2nnnc2C(c2cccs2)N2CCSCC2)cc1 (stereo not drawn)	?	i	3%	i	-1%	1%
Cc1cccc(NC(=O)C(=O)NCC(c2cccnc2)N2CCc3ccccc3C2)c1C (stereo not drawn)	i	?	-39%	nt	nt	-19%
COC(=O)c1ccc(Nc2cc(C)nc3ccc(C)cc23)cc1	?	6.5µM*	?	?	-33%	-80%
Cc1cccc(C)c1NC(=O)COC(=O)c1ccc(N2CCCC2)c([N+](=O)[O-])c1	i	i	-8%	i	3%	-21%
SMILES	KB-V1 cytotox	KB-3-1 tox	TGFb inhibitor	S2 tox	ATXN2 expr inh	HepG2 tox
O=C(CCSc1nnc(-c2ccco2)o1)Nc1ccc(F)cc1	i	i	-1%	i	nt	7%
O=C(Nc1ccc(Cl)c(Cl)c1)c1ccc(Cn2cc(Cl)cn2)cc1	i	?	?	?	nt	-61%
Cc1cccc(CNC(=O)CS(=O)(=O)c2cccc3nsnc23)c1	i	i	2%	i	10%	-11%
Cc1cccc(-c2cnc(C(O)c3ccc(F)c(C)c3)[nH]2)c1 (stereo not drawn)	i	i	5%	i	4%	-29%
CCOc1ccc(NC(=S)Nc2cccc3cnccc23)cc1	15µM*	i	?	?	-6%	-5%
Cc1ccc(C2Nc3ccc4ccccc4c3C3=C2C(=O)CC(C)(C)C3)o1 (stereo not drawn)	10µM*	i	3%	i	11%	-15%
Cc1ccc2nc(SCC(=O)Nc3cccc(F)c3)nc(=O)n2c1	9.2µM*	?	?	?	4%	-5%
COc1cccc(-c2nc(CS(=O)(=O)CC(=O)Nc3ccccc3Cl)c(C)o2)c1	6.5µM*	15µM*	-16%	i	?	-3%
CC(=O)OCCN1C(=O)c2c(C)nc3ccc(S(=O)(=O)N4CCOCC4)cc3c2C1=O	nt	nt	nt	nt	2%	nt
Cc1ccccc1CN1CCCC(C(=O)Nc2ccc(-c3ccn[nH]3)cc2)C1 (stereo not drawn)	12µM*	?	-20%	i	-15%	-18%
Cc1[nH]n(-c2ccc([N+](=O)[O-])cc2)c(=O)c1C=NCCc1c(C)[nH]c2ccccc12	16µM*	i	-15%	i	?	-30%
COc1ccc(/C(C)=C/C(=O)O)c(OC)c1	nt	nt	nt	i	11%	nt
C[C@H]1C[C@H]2[C@@H]3CCC4=CC(=O)C=C[C@]4(C)[C@@]3(F)[C@@H](O)C[C@]2(C)[C@@]1(O)C(=O)CCl	nt	nt	nt	i	nt	nt
COc1ccc(C(=O)Nc2cc3c(cc2Cl)OCCCO3)cc1	i	i	20%	?	36%	1%
NC(=O)CCCCC1CCSS1 (stereo not drawn)	nt	nt	nt	i	1%	nt
CCOc1c(C)cc(-c2ncccc2O)cc1C	13µM*!	?	4%	i	10%	2%

From PubChem
